Assay results from PubChem BioAssay (Tox21).
Results filed as inconclusive are left out. Active and inactive are the calls of the source. Unless noted, calls come from the whole dose curve; as a rule, active = well fitted curve in the direction sought with a large enough effect in the repeat runs; inconclusive = weak or mixed curves; inactive = no such curve, though single readings can be large; an effect the other way counts as inactive or inconclusive.

Key:
[1] = molecular target: Peroxisome proliferator-activated receptor delta (Homo sapiens) (UniProt Q03181); test: qHTS assay to identify small molecule agonists of the peroxisome proliferator-activated receptor delta (PPARd) signaling pathway (AID 743212; calls by dose curve;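 note: HEK293H cells with PPARd UAS beta-lactamase reporter GeneBLAzer system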; note: potency is the fitted concentration of half-maximal effect)
Sequence of Peroxisome proliferator-activated receptor delta (Homo sapiens) (Q03181 whole entry, looked up): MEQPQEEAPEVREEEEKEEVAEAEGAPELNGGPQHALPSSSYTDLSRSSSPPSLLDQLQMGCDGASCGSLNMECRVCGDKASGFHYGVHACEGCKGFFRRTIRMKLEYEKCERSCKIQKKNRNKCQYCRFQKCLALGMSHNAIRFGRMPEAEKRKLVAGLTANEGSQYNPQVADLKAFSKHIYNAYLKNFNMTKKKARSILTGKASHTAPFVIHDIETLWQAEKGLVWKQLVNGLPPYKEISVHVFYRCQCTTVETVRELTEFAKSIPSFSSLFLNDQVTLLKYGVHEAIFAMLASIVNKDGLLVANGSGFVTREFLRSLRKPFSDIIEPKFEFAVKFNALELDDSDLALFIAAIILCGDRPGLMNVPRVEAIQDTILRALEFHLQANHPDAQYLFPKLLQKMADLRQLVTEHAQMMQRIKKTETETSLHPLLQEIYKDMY
Method in brief: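 Steps: seed PPARd-bla HEK293H cells; incubate 5 h, 37 C, 5% CO2; add compounds in DMSO; incubate, 37 C; add LiveBLAzer B/G FRET substrate; hold 2 h at room temperature; measure fluorescence.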

[2] = qHTS assay to identify small molecule antagonists of the peroxisome proliferator-activated receptor delta (PPARd) signaling pathway - cell viability counter screen (AID 743213); note: nearly all actives have a fitted effect of over 50% in size; note: potency is the fitted concentration of half-maximal effect
Method in brief: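 CellTiter-Glo was added to PPARd-bla HEK293H wells following 17 h compound treatment in the presence of 300 nM L165041. Luminescence was recorded after 30 min at room temperature.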

[3] = molecular target: Peroxisome proliferator-activated receptor delta (Homo sapiens) (UniProt Q03181); test: qHTS assay to identify small molecule antagonists of the peroxisome proliferator-activated receptor delta (PPARd) signaling pathway (AID 743215; active = well fitted inhibition curve with a large enough effect in the signal ratio in the repeat runs, not every such curve was filed as active; the % refers to the signal ratio;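 note: cells stimulated with agonist L165041 at 300 nM final during compound exposure; series mostly up to about 62 µM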)
Method in brief: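 Plated HEK293H PPARd-bla cells rested 5 h at 37 C and 5% CO2. Compound, then agonist L165041 at 300 nM final, was added; 17 h at 37 C followed. Substrate loading, 2 h room temperature, fluorescence measured.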

[4] = molecular target: Bile acid receptor (Homo sapiens) (UniProt Q96RI1); test: qHTS assay to identify small molecule antagonists of the farnesoid-X-receptor (FXR) signaling pathway (AID 743217; active = well fitted inhibition curve with a large enough effect in the signal ratio in the repeat runs, not every such curve was filed as active; the % refers to the signal ratio)
Sequence of Bile acid receptor (Homo sapiens) (Q96RI1 whole entry, looked up): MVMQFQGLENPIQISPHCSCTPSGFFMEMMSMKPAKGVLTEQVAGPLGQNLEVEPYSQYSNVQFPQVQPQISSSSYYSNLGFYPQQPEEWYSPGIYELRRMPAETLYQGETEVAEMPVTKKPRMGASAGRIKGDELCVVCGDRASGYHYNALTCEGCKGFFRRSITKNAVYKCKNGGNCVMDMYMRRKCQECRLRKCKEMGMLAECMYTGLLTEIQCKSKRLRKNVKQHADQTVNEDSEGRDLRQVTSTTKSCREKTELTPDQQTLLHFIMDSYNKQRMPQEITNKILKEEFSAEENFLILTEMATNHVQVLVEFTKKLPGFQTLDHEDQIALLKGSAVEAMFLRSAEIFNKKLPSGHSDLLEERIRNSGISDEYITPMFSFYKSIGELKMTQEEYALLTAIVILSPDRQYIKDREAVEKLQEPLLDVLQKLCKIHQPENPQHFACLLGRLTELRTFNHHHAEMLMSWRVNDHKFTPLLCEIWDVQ
Method in brief: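 Screen of the Tox21 10K library in quantitative HTS format using FXR-UAS-bla HEK 293T reporter cells. Agonist chenodeoxycholic acid, 50 uM final, added with compounds; 16 h incubation at 37 °C; beta-lactamase FRET fluorescence measured.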

[5] = qHTS assay to identify small molecule agonists of the farnesoid-X-receptor (FXR) signaling pathway - cell viability counter screen (AID 743218); note: nearly all actives have a fitted effect of over 45% in size
Method in brief: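 Viability of FXR-bla HEK 293T cells is measured by ATP-based CellTiter-Glo luminescence following 16 h compound treatment at 37 C and a prior 2 h room-temperature beta-lactamase substrate step.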

[6] = qHTS assay to identify small molecule antagonists of the farnesoid-X-receptor (FXR) signaling pathway - cell viability counter screen (AID 743221; active = well fitted cell-killing curve with a large enough effect in the repeat runs, not every such curve was filed as active; note: nearly all actives have a fitted effect of over 50% in size)
Method in brief: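 Luminescence from CellTiter-Glo measures cytotoxicity in GeneBLAzer FXR-UAS-bla HEK 293T cells. Cells were exposed to compounds with 50 uM chenodeoxycholic acid (final) for 16 h at 37 C, in wells also used for the reporter readout.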

[7] = molecular target: Vitamin D3 receptor (Homo sapiens) (UniProt P11473); test: qHTS assay to identify small molecule agonists of the vitamin D receptor (VDR) signaling pathway (AID 743222; calls by dose curve)
Sequence of Vitamin D3 receptor (Homo sapiens) (P11473 whole entry, looked up): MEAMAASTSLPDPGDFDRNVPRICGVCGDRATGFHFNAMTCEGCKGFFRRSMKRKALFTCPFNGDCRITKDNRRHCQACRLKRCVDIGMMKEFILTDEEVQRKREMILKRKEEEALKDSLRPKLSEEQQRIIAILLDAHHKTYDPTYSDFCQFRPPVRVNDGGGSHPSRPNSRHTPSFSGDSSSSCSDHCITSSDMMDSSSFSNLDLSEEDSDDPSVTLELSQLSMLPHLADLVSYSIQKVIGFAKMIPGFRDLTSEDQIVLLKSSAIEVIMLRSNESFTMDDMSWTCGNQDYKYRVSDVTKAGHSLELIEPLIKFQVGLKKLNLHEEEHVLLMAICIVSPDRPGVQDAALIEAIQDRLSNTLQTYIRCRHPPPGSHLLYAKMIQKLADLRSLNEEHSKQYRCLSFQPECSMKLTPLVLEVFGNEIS
Method in brief: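 Fluorescence from cleaved LiveBLAzer B/G FRET substrate served as readout. VDR-bla cells had been treated 16 h at 37C with test compounds in DMSO, following a 4 h settling period, and substrate was loaded for 2 h at RT.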

[8] = molecular target: Vitamin D3 receptor (Homo sapiens) (UniProt P11473); test: qHTS assay to identify small molecule antagonists of the vitamin D receptor (VDR) signaling pathway (AID 743223; active = well fitted inhibition curve with a large enough effect in the signal ratio in the repeat runs, not every such curve was filed as active; the % refers to the signal ratio)
Method in brief: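 Antagonist mode uses 1alpha,25-dihydroxyvitamin D3 at 3 nM final as stimulus. VDR-bla cells receive compounds in DMSO, incubate 16 h at 37C, then a beta-lactamase FRET substrate for 2 h at room temperature before fluorescence measurement.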

[9] = qHTS assay to identify small molecule agonists of the vitamin D receptor (VDR) signaling pathway - cell viability counter screen (AID 743224); note: nearly all actives have a fitted effect of over 50% in size; note: potency is the fitted concentration of half-maximal effect
Method in brief: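 Compounds were pin-transferred onto VDR-bla cells plated 4 h earlier; following 16 h incubation at 37C, cell viability was quantified by CellTiter-Glo luminescence after 30 min at room temperature.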

[10] = qHTS assay to identify small molecule antagonists of the vitamin D receptor (VDR) signaling pathway - cell viability counter screen (AID 743225); note: nearly all actives have a fitted effect of over 50% in size; note: potency is the fitted concentration of half-maximal effect
Method in brief: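 Read-out: CellTiter-Glo luminescence measured 30 min after reagent addition at room temperature. Cells were VDR-bla HEK 293T exposed 16 h at 37C, 5% CO2, to compound with 3 nM final calcitriol agonist.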

[11] = qHTS assay to identify small molecule agonists of the NFkB signaling pathway (AID 1159509; active = well fitted curve in the direction sought with a large enough effect in the signal ratio in the repeat runs, not every such curve was filed as active; the % refers to the signal ratio; note: series mostly up to about 61 µM)
Method in brief: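 Beta-lactamase reporter assay run in quantitative high-throughput format on an NF-kB-responsive ME-180 line, with 5 hr compound treatment and a FRET-based blue/green fluorescence readout.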

[12] = qHTS assay to identify small molecule agonists of the NFkB signaling pathway - cell viability counter screen (AID 1159515; calls by dose curve; note: series mostly up to about 61 µM; nearly all actives have a fitted effect of over 55% in size)
Method in brief: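 Parallel cytotoxicity counter screen in ME-180 cells carrying an NFkB-response-element beta-lactamase reporter, 2,000 cells/well. Compound exposure lasted 5 hr at 37 C, 5% CO2. Cell viability was quantified by CellTiter-Glo luminescence.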

[13] = qHTS assay to identify small molecule antagonists of the retinoid-related orphan receptor gamma (ROR-gamma) signaling pathway - cell viability counter screen (AID 1159520); note: nearly all actives have a fitted effect of over 50% in size
Method in brief: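 Cytotoxicity was read from cellular ATP (CellTiter-Glo luminescence) after 16 hr at 37 C with 1 uM doxycycline induction. The inducer was added 2 hr after compound transfer to Tet-on ROR gamma CHO cells.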

[14] = molecular target: Nuclear receptor ROR-gamma (Homo sapiens) (UniProt P51449); test: qHTS assay to identify small molecule antagonists of the retinoid-related orphan receptor gamma (ROR-gamma) signaling pathway (AID 1159521; note: nearly all actives have a fitted effect of over 50% in size; note: potency is the fitted concentration of half-maximal effect)
Method in brief: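 CHO Tet-on RORγ, RORE-luc reporter. Cpd 2 h pre-incubation, then dox hyclate 1 uM final, 16 h, 37 C/5% CO2. ONE-Glo luminescence; decrease = antagonist.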

[15] = qHTS assay to identify small molecule agonists of the AP-1 signaling pathway - cell viability counter screen (AID 1159525; calls by dose curve; note: nearly all actives have a fitted effect of over 55% in size)
Method in brief: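 Intracellular ATP by Cell Titer Glo luminescence (30 min, RT) in the same ME-180 AP-1-bla wells after the 5 h compound exposure at 37 °C. Normalised to tetra n-octyl ammonium bromide and DMSO controls.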

[16] = qHTS assay to identify small molecule agonists of the peroxisome proliferator-activated receptor delta (PPARd) signaling pathway - cell viability counter screen (AID 743211); note: nearly all actives have a fitted effect of over 55% in size; note: potency is the fitted concentration of half-maximal effect
Method in brief: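 HEK293H PPARd-bla, 3000 cells/well; 5 h preincubation 37C/5% CO2; cpd in DMSO, 17 h 37C; B/G FRET substrate 2 h RT; CellTiter-Glo 30 min RT, luminescence.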

[17] = qHTS assay to identify small molecule agonists of the AP-1 signaling pathway (AID 1159526; calls by dose curve)
[18] = molecular target: Bile acid receptor (Homo sapiens) (UniProt Q96RI1); test: qHTS assay to identify small molecule agonists of the farnesoid-X-receptor (FXR) signaling pathway (AID 743220; active = well fitted activation curve with a large enough effect in the signal ratio in the repeat runs, not every such curve was filed as active; the % refers to the signal ratio)
Method in brief: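 FXR-UAS-bla HEK 293T cells carrying a UAS-driven beta-lactamase reporter were plated for 5 h at 37C/5% CO2, then exposed to DMSO-dissolved Tox21 10K compounds for 16 h at 37C. A LiveBLAzer B/G FRET substrate was loaded for 2 h at room temperature before fluorescence reading.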

[19] = qHTS assay to identify small molecule agonists of the endoplasmic reticulum stress response signaling pathway - cell viability counter screen (AID 1159517; calls by dose curve)
Method in brief: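 After overnight attachment, ESRE-bla HeLa cells were treated with Tox21 library compounds for 5 hr. CellTiter-Glo luminescence, read 30 min post-addition at room temperature, reported viability.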

Measured: Potency

CN(C)CCN1C(=O)c2ccccc2N(C)c2ccccc21
not listed: [16] | [17] | [18] | [19]
inactive: all other assays above

CCCCCCCCOc1ccc(C(=O)O)cc1
active: [1] 7.67 µM
not listed: [3] | [7] | [18] | [19]
inactive: all other assays above

CC(=O)Oc1ccc([N+](=O)[O-])cc1CCl
not listed: [3] | [5] | [7] | [8] | [13] | [14]
inactive: all other assays above

Cc1c(C)c2c(c(C)c1OC(=O)CCC(=O)OCCO)CC[C@@](C)(CCC[C@H](C)CCC[C@H](C)CCCC(C)C)O2
inactive: [1] | [11] | [12] | [13] | [15]
active: [16] 33.5 µM | [9] 26.6 µM | [10] 26.8 µM

CC=C(Cl)Cl
not listed: [4] | [5] | [14] | [18] | [19]
inactive: all other assays above

CCOC(=O)/C=C/C(=O)OCC
not listed: [4] | [14] | [15] | [18] | [19]
inactive: all other assays above

C=C(C)[C@@H]1CCC2=CCC[C@@H](C)[C@]2(C)C1
inactive: [2] | [6] | [11] | [12] | [13] | [15] | [17]

O=[N+]([O-])c1ccc(O/N=C/c2cc(Br)c(O)c(Br)c2)c([N+](=O)[O-])c1
inactive: [4] | [5] | [7] | [8] | [9] | [11] | [12] | [15]
active: [14] 6.82 µM

c1ccc(C[n+]2cccc3ccccc32)cc1
not listed: [1] | [3] | [8] | [9] | [10] | [18] | [19]
inactive: all other assays above

CC1CC(OC(=O)C(O)c2ccccc2)CC(C)(C)N1C (stereo unspecified)
not listed: [2] | [3] | [4] | [5] | [7] | [8] | [18] | [19]
inactive: all other assays above

O=C(OCC(O)CO)c1ccccc1Nc1ccnc2cc(Cl)ccc12 (stereo unspecified)
active: [16] 33.5 µM | [2] 26.6 µM
inactive: [10] | [11] | [12] | [19] | [15] | [17]
